Compound activity (PubChem BioAssay)
PLCb3 inh: PLC-beta3 (human) inhibition, primary screen. Purified PLC-beta3, fluorogenic substrate, fluorescence. inhibition, % at 12.2 µM. Q01970. 370,000 compounds, 0.18% hits; in the data active means inhibition above about 11%
proKLK7 act: proKLK7 (human) activation, primary screen; purified proKLK7, EDANS-DABCYL substrate fluorescence; 100% is mature enzyme control, 0% vehicle; activation, % at 7 µM; 370,000 compounds, 0.9% hits; P49862;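 active means activation above the mean of all tested compounds plus 3 SD, computed per campaign excluding outliers beyond control limits, cut at about 13% in these data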
Target sequence (P49862 whole entry, looked up): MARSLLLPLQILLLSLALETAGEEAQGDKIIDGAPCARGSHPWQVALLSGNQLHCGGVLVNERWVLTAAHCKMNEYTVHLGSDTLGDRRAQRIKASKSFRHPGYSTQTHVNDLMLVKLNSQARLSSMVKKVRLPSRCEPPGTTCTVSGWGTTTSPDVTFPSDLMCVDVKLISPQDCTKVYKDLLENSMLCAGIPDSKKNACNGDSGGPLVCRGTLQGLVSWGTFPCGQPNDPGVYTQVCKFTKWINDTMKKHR
PLCg1 inh: inhibitors of human phospholipase C gamma1 | P19174 | purified PLC-gamma1, fluorogenic substrate, fluorescence | inhibition, % at 12.2 µM | 370,000 compounds, 0.84% hits | AID 720700
ADAM17 inh: inhibits human ADAM17; inhibition, % at 6.95 µM; P78536; recombinant ADAM17, EDANS/DABCYL FRET peptide cleavage; 370,000 compounds, 0.83% hits; AID 720648;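 active means inhibition above the mean of compounds lying between control limits plus 3 SD, set per campaign, cut at about 8.5% in these data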
ADAM10 inh: inhibitors of human ADAM10; 370,000 compounds, 0.62% hits; AID 720582; inhibition, % at 7 µM; O14672; recombinant ADAM10, EDANS/DABCYL FRET peptide cleavage, 3 h;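 active means inhibition above a per-campaign cutoff equal to the mean of compounds falling between control-based bounds plus 3 SD, cut at about 20% in these data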
ADAM10 confirm: human ADAM10 inhibition, confirmation | shares compounds with ADAM10 inh | ADAM10 QFRET peptide cleavage, EDANS fluorescence | inhibition, % at 6.95 µM | 2,100 compounds, 1% hits | AID 743208;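 active means inhibition above about 20% chosen separately for each screening run, limit read from the data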
ADAM17 ctr: inhibits human ADAM17 in ADAM10 exosite counter-screen; AID 743214; inhibition, % at 6.95 µM; 2,100 compounds, 0.5% hits; ADAM17 QFRET peptide cleavage, EDANS fluorescence; shares compounds with ADAM10 inh;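 active means mean triplicate inhibition above the solvent-only control wells' mean plus 3 SD, cut at about 12% in these data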
ADAM10 ctr: counter-screen for ADAM17 exosite inhibitors: inhibitors of human ADAM10 | shares compounds with ADAM17 inh | recombinant ADAM10, EDANS/DABCYL FRET peptide cleavage, 3 h | inhibition, % at 6.95 µM | 2,900 compounds, 47% hits;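 active means mean inhibition over the triplicate runs exceeds the activity threshold set in the earlier primary screen, cut at about 20% in these data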
ADAM17 confirm: confirmation of inhibitors of human ADAM17. 2,900 compounds, 65% hits. recombinant ADAM17, EDANS/DABCYL QFRET peptide cleavage. inhibition, % at 6.95 µM. shares compounds with ADAM17 inh. AID 743257;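 active means mean inhibition across replicates above the hit cutoff set in the primary screen, cut at about 8.5% in these data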
PLCg1 ctr: inhibits human PLC-gamma1 in PLC-beta3 counter-screen; shares compounds with PLCg1 inh; purified PLC-gamma1, fluorogenic substrate, fluorescence; inhibition, % at 12.3 µM; 3,300 compounds, 3.1% hits; AID 743258
PLCb3 confirm: confirmation of human PLC-beta3 inhibitors; shares compounds with PLCg1 inh; purified PLC-beta3, fluorogenic substrate fluorescence; inhibition, % at 12.3 µM; 3,300 compounds, 1% hits; AID 743261; in the data active means inhibition above about 11%
Of the large screens only hits and unclear results are named; the others gave an inactive call (follow-up assays come after a bar, where shown); ! = not active in a repeat. The list is not random: actives were taken first. Their share in the collection is about 2.9%. Unless noted, no stated cut-off is given here; in the data, active means inhibition above about 9.5%; inactive means the rest.

COc1ccc(CNC(=O)c2c(N)n(CCCN3CCOCC3)c3nc4ccccc4nc23)cc1	none
COc1cccc(CN2CCC2(C)C(=O)Nc2cccc3cccnc23)c1OC (stereo not drawn)	none
O=C(CN1C(=O)NC(Cc2c[nH]c3ccccc23)C1=O)Nc1cccc(S(=O)(=O)N2CCCC2)c1 (stereo not drawn)	none
N/C(=N\NC(=O)c1ccccc1)c1cc2ccccc2oc1=O	none
COc1cc(C(c2c(C)[nH][nH]c2=O)c2c(C)[nH][nH]c2=O)cc([N+](=O)[O-])c1O	PLCg1 inh 15, ADAM17 inh 10, ADAM10 inh 20 | ADAM10 confirm inactive | ADAM17 ctr inactive | ADAM10 ctr inactive | ADAM17 confirm inactive | PLCg1 ctr inactive | PLCb3 confirm inactive
O=C(CSC1CS(=O)(=O)c2cc([N+](=O)[O-])ccc21)NNC(=O)c1ccccc1 (stereo not drawn)	PLCg1 inh 10.0, ADAM10 inh 24 | ADAM10 confirm inactive | ADAM17 ctr inactive | PLCg1 ctr inactive | PLCb3 confirm inactive
C[C@H]1C(=O)N(C)CCN1C(=O)c1cccc(OC2CCN(CC(C)(C)C)CC2)c1	none
O=C(COc1ccc(Cl)cc1)Nc1nc(-c2cccs2)cs1	ADAM17 inh 9.7, ADAM10 inh 23 | ADAM10 confirm inactive | ADAM17 ctr inactive | ADAM10 ctr inactive | ADAM17 confirm inactive
O=C(O)c1ccccc1NS(=O)(=O)c1ccc(NNC(=S)Nc2ccc(OC(F)F)cc2)c([N+](=O)[O-])c1	PLCg1 inh 14, ADAM17 inh 11, ADAM10 inh 24 | ADAM10 confirm inactive | ADAM17 ctr inactive | ADAM10 ctr inactive | ADAM17 confirm 12 | PLCg1 ctr 17 | PLCb3 confirm inactive
COC(=O)[C@]12C[C@H](CC(=O)NCc3cccc4ccccc34)C(=O)N(Cc3ccco3)C1=C[C@H](C1CCCC1)O[C@@H]2C	ADAM17 inh 14, ADAM10 inh 22 | ADAM10 confirm inactive | ADAM17 ctr inactive | ADAM10 ctr 34 | ADAM17 confirm 17
O=S(=O)(Nc1ccc(-c2csc(-c3ccccc3)n2)cc1)c1ccccc1	none
COC(=O)[C@]12C[C@H](CC(=O)NCCc3ccccc3OC)C(=O)N(CCc3ccc(OC)c(OC)c3)C1=C[C@H](COCc1ccccc1)O[C@@H]2C	PLCg1 inh 13.4, ADAM10 inh 20.9 | ADAM10 confirm inactive | ADAM17 ctr inactive | PLCg1 ctr inactive | PLCb3 confirm inactive
O=C(NCCc1ccc(Cl)cc1)C1CCN(S(=O)(=O)c2cccc3nonc23)CC1	none
CC(C)Oc1ccc(C(=O)NC2(C(F)(F)F)NC(=O)N(CCCc3ccccc3)C2=O)cc1 (stereo not drawn)	ADAM17 inh 10, ADAM10 inh 25 | ADAM10 confirm inactive | ADAM17 ctr inactive | ADAM10 ctr 31 | ADAM17 confirm 18
COc1ccccc1N(C)S(=O)(=O)c1ccc(C(=O)NNC(=O)c2ccccc2O)cc1	ADAM17 inh 9.0, ADAM10 inh 22.3 | ADAM10 confirm inactive | ADAM17 ctr inactive | ADAM10 ctr inactive | ADAM17 confirm 12.4
CCc1ccc(NC(=O)C2=CC(c3cccs3)=NS(=O)(=O)N2C)cc1	PLCg1 inh 16, ADAM17 inh 18, ADAM10 inh 29 | ADAM10 confirm inactive | ADAM17 ctr inactive | ADAM10 ctr 23 | ADAM17 confirm 13 | PLCg1 ctr inactive | PLCb3 confirm inactive
CN(C)CCC(C(=O)c1ccccc1)c1cccnc1 (stereo not drawn)	none
COc1ccc(S(=O)(=O)Nc2ccc(C)cc2)cc1N(C)S(=O)(=O)c1ccc(Cl)cc1	PLCg1 inh 11, ADAM17 inh 19, ADAM10 inh 32 | ADAM10 confirm inactive | ADAM17 ctr inactive | ADAM10 ctr 40 | ADAM17 confirm 21 | PLCg1 ctr inactive | PLCb3 confirm inactive
Nc1cc(Cl)ccc1Oc1ccc2ccccc2c1	PLCg1 inh 13.8, ADAM17 inh 16.8, ADAM10 inh 29.0 | ADAM10 confirm inactive | ADAM17 ctr inactive | ADAM10 ctr inactive | ADAM17 confirm 11.7 | PLCg1 ctr inactive | PLCb3 confirm inactive
O=C(CCl)N1CCN2C(=O)c3ccccc3C12c1ccc(Cl)cc1 (stereo not drawn)	none
C=CCC[C@H](Cc1ccc(F)cc1)C(=O)OC[C@H](Cc1c[nH]c2ccccc12)NC(=O)[C@H](CC=C)CC(=O)N(CCO)Cc1ccccc1	ADAM17 inh 11.9, ADAM10 inh 24.4 | ADAM10 confirm inactive | ADAM17 ctr inactive | ADAM10 ctr 36.2 | ADAM17 confirm 17.6
C=CC[C@H](CC(=O)N(CCO)Cc1ccccc1)C(=O)N[C@H](COC(=O)[C@@H](CC=C)CC(=O)OC(C)(C)C)Cc1c[nH]c2ccccc12	ADAM17 inh 13, ADAM10 inh 26 | ADAM10 confirm inactive | ADAM17 ctr inactive | ADAM10 ctr 45 | ADAM17 confirm 22
C=CC[C@H](CC(=O)N(CCO)Cc1ccccc1)C(=O)N[C@H](COC(=O)[C@@H](CC=C)Cc1ccc(F)cc1)Cc1c[nH]c2ccccc12	ADAM17 inh 14.8, ADAM10 inh 26.8 | ADAM10 confirm inactive | ADAM17 ctr inactive | ADAM10 ctr 41.3 | ADAM17 confirm 23.3
C=CC[C@H](CC(=O)NCCO)C(=O)N[C@H](COC(=O)[C@@H](CC=C)CC(=O)OC(C)(C)C)Cc1ccccc1	none
CCc1cc2c(=O)c(-c3nc4ccccc4[nH]3)coc2c(CN2CCCCC2C)c1O (stereo not drawn)	none
